# Activity calls are given as the source filed them.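 The calls were made as follows, unless noted: active = compound raises insulin release from rat beta cells at 5 mM glucose, no numeric limit stated; inactive = the rest.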
# How the values were obtained:
# [1] = hESC survival regulators, cell-based (AID 493140; call rule not given here;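 also: cells exposed to compounds for four days before counting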); conditions: human embryonic stem cell survival screen; stronger effect = higher value
# [2] = stimulators of nuclear beta-catenin in C2C12, primary screen, imaging, WNT3A-conditioned medium, mouse C2C12, NPC library (AID 1117326; in the data active = nuclear beta-catenin stimulation mostly above about 4.2%, no sharp cut-off; inactive = mostly below about 10%); conditions: stronger effect = higher value
# [3] = stimulators of insulin release from INS-1E, primary screen, cell-based, 5 mM glucose, NPC library (AID 1117329); conditions: rat INS-1E insulin secretion, at 10 µM, stronger effect = higher value
# [4] = growth inhibition of GSK3B-pretreated HCT116 cells – cell-based, CellTiter-Glo, 0.2 to 20 µM (AID 1117336;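 active = compounds lowering colon cancer cell viability after pretreatment blocking the GSK3B kinase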); conditions: HCT116 viability after GSK3B inhibitor, at 20 µM, stronger effect = higher value
# [5] = inhibition of endothelial tube formation, primary screen, imaging, VEGF stimulated, CD31 staining, tube area, NPC library (AID 1117340;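 active = compound that reduces growth-factor-driven endothelial tube area in a mixed cell culture, no cutoff stated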); conditions: VEGF-stimulated ADSC/ECFC co-culture, at 10 µM, stronger effect = higher value
# [6] = glucagon-like peptide 1 release enhancers, primary assay, NCI-H716 cell line, NPC library (AID 1117341;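 active = compound raises GLP1 secretion from the human gut endocrine cells, with no numeric limit stated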); conditions: NCI-H716 cells, at 10 µM, stronger effect = higher value
# [7] = HCT116 colon cancer cell growth inhibition, primary screen, CellTiter-Glo luminescence, NPC library (AID 1117342;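 active = compounds that lower survival of HCT116 colon cancer cells in the luminescence readout, no numeric limit stated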); conditions: at 20 µM (top of the series)
# [8] = CellTiter-Glo luminescent readout of SW480 viability loss, NPC library primary (AID 1117343;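 active = compounds that lower viability of the colon cancer cells in the luminescence readout, with no numeric limit stated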); conditions: CellTiter-Glo luminescence; at 20 µM (top of the series) unless noted
# [9] = decreased DLD-1 cellular survival, CellTiter-Glo luminescent readout, NPC compound collection, primary HTS (AID 1117346;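 active = compounds that lower survival of DLD-1 colon cancer cells in the luminescence readout, no cutoff given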); conditions: DLD-1 viability, CellTiter-Glo luminescence; at 20 µM (top of the series)
# [10] = LFS_MB_P medulloblastoma growth inhibition, cell-based, chromothripsis tumors, cisplatin or BGB combos (AID 1671449; in the data active = inhibition above about 80%;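 also: cells exposed for 96 hours; 0% = vehicle DMSO and 100% = killing by high DMSO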); conditions: LFS_MB_P medulloblastoma cells
# [11] = ICB984 medulloblastoma cell growth inhibition, synergistic combos for chromothripsis tumors, cisplatin or BGB combos (AID 1671451; call rule not given here;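 also: cells exposed for 96 hours before readout; 0% = vehicle DMSO and 100% = killing by high DMSO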); conditions: ICB984 medulloblastoma cells, drug combinations, stronger effect = higher value
# [12] = target: Mitogen-activated protein kinase 7 (Homo sapiens) (UniProt Q13164); assay: ERK5 transactivation activators in reporter cells, primary screen, cell-based, HTS (AID 1508626;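 active = luciferase signal above three times the same-plate solvent-only control wells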;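 also: luciferase driven by Gal4-ERK5 fusion binding five Gal4 sites before minimal TATA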); conditions: HeLa Gal4-ERK5 transactivation, 18 h, at 5 µM, stronger effect = higher value
# Sequence of Mitogen-activated protein kinase 7 (Homo sapiens) (Q13164 whole entry, looked up, the tested form may be a part): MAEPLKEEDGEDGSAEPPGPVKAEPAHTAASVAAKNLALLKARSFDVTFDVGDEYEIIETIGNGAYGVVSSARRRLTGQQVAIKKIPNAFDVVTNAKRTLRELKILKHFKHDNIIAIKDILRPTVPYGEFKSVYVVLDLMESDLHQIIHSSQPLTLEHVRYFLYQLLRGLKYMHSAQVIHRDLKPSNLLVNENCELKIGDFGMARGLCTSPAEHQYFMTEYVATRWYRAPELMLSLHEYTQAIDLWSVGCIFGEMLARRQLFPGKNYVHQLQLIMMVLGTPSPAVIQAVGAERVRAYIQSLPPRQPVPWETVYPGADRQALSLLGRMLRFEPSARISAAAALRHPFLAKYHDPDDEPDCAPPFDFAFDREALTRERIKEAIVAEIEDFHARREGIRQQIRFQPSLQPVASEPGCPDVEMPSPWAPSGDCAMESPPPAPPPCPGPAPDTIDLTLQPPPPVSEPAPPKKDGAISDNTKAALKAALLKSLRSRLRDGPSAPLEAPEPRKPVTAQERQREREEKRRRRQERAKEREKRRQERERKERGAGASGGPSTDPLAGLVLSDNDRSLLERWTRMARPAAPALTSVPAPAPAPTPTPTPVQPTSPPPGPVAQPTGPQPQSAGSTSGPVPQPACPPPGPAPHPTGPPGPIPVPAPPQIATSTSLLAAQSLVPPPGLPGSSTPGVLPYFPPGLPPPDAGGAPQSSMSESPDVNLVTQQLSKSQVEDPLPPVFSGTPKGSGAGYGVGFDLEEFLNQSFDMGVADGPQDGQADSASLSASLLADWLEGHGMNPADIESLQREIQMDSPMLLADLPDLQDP
# [13] = target: NAD(+) hydrolase SARM1 (Homo sapiens) (UniProt Q6SZW1); assay: SARM1 TIR NADase inhibitors, cell lysate, NAD-Glo luminescence (AID 1508614;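 active = compound whose remaining NAD level is above about 45 nM, limit read from the data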;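 also: higher remaining NAD means stronger inhibition of SARM1 NADase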); conditions: SAM-TIR HEK293T lysate NADase, at 1 µM, stronger effect = higher value
# Sequence of NAD(+) hydrolase SARM1 (Homo sapiens) (Q6SZW1 whole entry, looked up): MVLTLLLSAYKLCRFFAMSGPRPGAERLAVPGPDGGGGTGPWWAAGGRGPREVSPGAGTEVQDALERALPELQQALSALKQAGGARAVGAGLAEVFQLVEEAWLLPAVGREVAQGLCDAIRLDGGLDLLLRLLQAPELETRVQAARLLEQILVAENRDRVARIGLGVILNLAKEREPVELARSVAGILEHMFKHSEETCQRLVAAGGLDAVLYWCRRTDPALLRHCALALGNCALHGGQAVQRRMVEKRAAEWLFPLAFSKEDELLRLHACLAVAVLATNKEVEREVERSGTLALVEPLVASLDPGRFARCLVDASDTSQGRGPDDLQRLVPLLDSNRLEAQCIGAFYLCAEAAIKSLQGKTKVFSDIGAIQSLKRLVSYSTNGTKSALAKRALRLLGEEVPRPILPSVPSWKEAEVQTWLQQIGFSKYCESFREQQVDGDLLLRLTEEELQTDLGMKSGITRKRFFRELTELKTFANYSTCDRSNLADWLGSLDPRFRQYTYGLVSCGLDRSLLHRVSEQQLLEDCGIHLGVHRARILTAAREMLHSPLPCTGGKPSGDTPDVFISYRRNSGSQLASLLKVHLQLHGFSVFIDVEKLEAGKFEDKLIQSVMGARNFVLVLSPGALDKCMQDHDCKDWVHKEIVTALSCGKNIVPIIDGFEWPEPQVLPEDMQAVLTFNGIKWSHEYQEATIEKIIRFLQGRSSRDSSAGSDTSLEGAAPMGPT
# [14] = sensitizers of A549 cells to miR-34 induction, primary screen, imaging, A549 dox-inducible miR-34, nuclei and caspase counts (AID 1347080;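 active = compounds whose cell count with miR-34 switched on is under 0.7 times the count with it off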); conditions: A549 miR-34 inducible, Hoechst nuclei count, 48 h
# [15] = survival rescue of mitochondrial mutant cells in low glucose, primary screen, MELAS cybrids, Rieske KO mouse fibroblasts, CellTiter-Glo (AID 1508586;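 active = mean z-score across replicates of 1.96 or higher in either the MELAS or the Rieske mutant cell line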;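 also: z relative to plate mean and SD of compound and empty wells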)
smiles,measurement,setting,value
C[C@@H]1CCC[C@H](C)N1,survival,[1],4.42 (inactive)
same,nuclear beta-catenin stimulation,[2]; at 10 µM,1.3% (inactive)
same,nuclear beta-catenin stimulation,"[2]; stimulation, at 2 µM",1%
same,insulin secretion stimulation,[3],-1.2% (inactive)
same,viability decrease,[4],-2.8% (inactive)
same,tube area decrease,[5],3.6% (inactive)
same,GLP1 secretion stimulation,[6],0.5% (inactive)
same,inhibition of viability,[7],-4.9% (inactive)
same,viability decrease (inhibition),[8],6.2% (inactive)
same,viability decrease (inhibition),[9],2.2% (inactive)
CN1C[C@@H]2C[C@H]1CN2c1cc2c(cc1F)c(=O)c(C(=O)O)cn2C1CC1,nuclear beta-catenin stimulation,[2]; at 10 µM,0.8% (inactive)
same,nuclear beta-catenin stimulation,"[2]; stimulation, at 2 µM",-0.6%
same,insulin secretion stimulation,[3],0.3% (inactive)
same,viability decrease,[4],10.6% (inactive)
same,tube area decrease,[5],-6.5% (inactive)
same,GLP1 secretion stimulation,[6],-0.3% (inactive)
same,inhibition of viability,[7],3.9% (inactive)
same,viability decrease (inhibition),[8],-13% (inactive)
same,viability decrease (inhibition),[9],-40.5% (inactive)
same,inhibition,"[10]; at 0.5 µM, stronger effect = higher value",0.4% (inactive)
same,inhibition,"[10]; measured here: combination with BGB IC20, at 0.005 µM",-2.07%
same,inhibition,"[10]; measured here: combination with BGB IC40, at 0.005 µM",-7.14%
same,inhibition,"[10]; measured here: combination with BGB IC40, at 0.05 µM",-8.41%
same,inhibition,"[10]; measured here: combination with cisplatin, at 0.5 µM, stronger effect = higher value",-11.6%
same,inhibition,"[10]; measured here: combination with cisplatin, at 5 µM, stronger effect = higher value",-5.22%
same,inhibition,"[11]; BGB IC20 combo, at 0.005 µM",-24.2%
same,inhibition,"[11]; BGB IC40 combo, at 0.005 µM",-26.9%
same,inhibition,"[11]; BGB IC40 combo, at 0.05 µM",-20.5%
same,inhibition,[11]; at 0.5 µM,-31.1% (inactive)
same,inhibition,"[11]; cisplatin combo, at 0.05 µM",-23.9%
same,inhibition,"[11]; cisplatin combo, at 0.5 µM",-25.9%
same,inhibition,"[11]; cisplatin combo, at 5 µM",-68.4%
same,inhibition,"[11]; measured here: 5 uM single agent, at 5 µM",-23.8%
CC(=O)Oc1ccc2c(c1)CC[C@@H]1[C@@H]2CC[C@]2(C)[C@@H](O)CC[C@@H]12,nuclear beta-catenin stimulation,[2]; at 10 µM,6.2% (inactive)
same,nuclear beta-catenin stimulation,"[2]; stimulation, at 2 µM",4.6%
same,insulin secretion stimulation,[3],1.3% (inactive)
same,viability decrease,[4],13.1% (inactive)
same,tube area decrease,[5],-71.2% (inactive)
same,GLP1 secretion stimulation,[6],1.6% (inactive)
same,inhibition of viability,[7],41.6% (inactive)
same,viability decrease (inhibition),[8],72.9% (active)
same,viability decrease (inhibition),[9],35.2% (inactive)
same,luciferase signal,[12],36 AU (inactive)
O=C(O)C(S)C(S)C(=O)O (stereo not given),nuclear beta-catenin stimulation,[2]; at 10 µM,2.3% (inactive)
same,nuclear beta-catenin stimulation,"[2]; stimulation, at 2 µM",0.8%
same,insulin secretion stimulation,[3],1.3% (inactive)
same,viability decrease,[4],-17% (inactive)
same,tube area decrease,[5],14% (inactive)
same,GLP1 secretion stimulation,[6],6.2% (inactive)
same,inhibition of viability,[7],-11.3% (inactive)
same,viability decrease (inhibition),[8],-31.1% (inactive)
same,viability decrease (inhibition),[9],-4.5% (inactive)
same,luciferase signal,[12],96 AU (inactive)
CC(C)=CCC[C@@](C)(O)[C@H]1CC=C(C)CC1,nuclear beta-catenin stimulation,[2]; at 10 µM,1.8% (inactive)
same,nuclear beta-catenin stimulation,"[2]; stimulation, at 2 µM",4%
same,insulin secretion stimulation,[3],3.6% (inactive)
same,viability decrease,[4],-34.3% (inactive)
same,tube area decrease,[5],5% (inactive)
same,GLP1 secretion stimulation,[6],2.7% (inactive)
same,inhibition of viability,[7],-4.77% (inactive)
same,viability decrease (inhibition),[8],-13% (inactive)
same,viability decrease (inhibition),[9],-9.9% (inactive)
same,luciferase signal,[12],32 AU (inactive)
O=C(NC1CCN(CCc2c[nH]c3ccccc23)CC1)c1ccccc1,nuclear beta-catenin stimulation,[2]; at 10 µM,1% (inactive)
same,nuclear beta-catenin stimulation,"[2]; stimulation, at 2 µM",2%
same,insulin secretion stimulation,[3],1.25% (inactive)
same,GLP1 secretion stimulation,[6],-4.5% (inactive)
COc1cc(O)c(C(=O)c2ccccc2)cc1S(=O)(=O)O,nuclear beta-catenin stimulation,[2]; at 10 µM,-0.8% (inactive)
same,nuclear beta-catenin stimulation,"[2]; stimulation, at 2 µM",0.1%
same,insulin secretion stimulation,[3],-1.1% (inactive)
same,viability decrease,[4],-7.35% (inactive)
same,tube area decrease,[5],-4.4% (inactive)
same,GLP1 secretion stimulation,[6],-0.7% (inactive)
same,inhibition of viability,[7],-1.4% (inactive)
same,viability decrease (inhibition),[8],-19.9% (inactive)
same,viability decrease (inhibition),[9],4.15% (inactive)
same,remaining NAD,[13],10 nM (inactive)
c1ccc2ccccc2c1,nuclear beta-catenin stimulation,[2]; at 10 µM,0.7% (inactive)
same,nuclear beta-catenin stimulation,"[2]; stimulation, at 2 µM",7.8%
same,insulin secretion stimulation,[3],6.8% (inactive)
same,viability decrease,[4],13.1% (inactive)
same,inhibition of viability,[7],14.8% (inactive)
same,viability decrease (inhibition),[8],-4.5% (inactive)
same,viability decrease (inhibition),[9],4.2% (inactive)
CCCCC[C@@H](O)CC[C@H]1[C@@H]2Cc3cccc(OCC(=O)O)c3C[C@@H]2C[C@@H]1O,nuclear beta-catenin stimulation,[2]; at 10 µM,-0.3% (inactive)
same,nuclear beta-catenin stimulation,"[2]; stimulation, at 2 µM",0.2%
same,insulin secretion stimulation,[3],-0.45% (inactive)
same,GLP1 secretion stimulation,[6],8.8% (inactive)
CCCCC(=O)O[C@]1(C(=O)CO)CC[C@H]2[C@@H]3CCC4=CC(=O)CC[C@]4(C)[C@H]3[C@@H](O)C[C@@]21C,nuclear beta-catenin stimulation,[2]; at 10 µM,-1.9% (inactive)
same,nuclear beta-catenin stimulation,"[2]; stimulation, at 2 µM",0.1%
same,insulin secretion stimulation,[3],1.5% (inactive)
same,viability decrease,[4],-12.8% (inactive)
same,tube area decrease,[5],-17.7% (inactive)
same,GLP1 secretion stimulation,[6],-1.5% (inactive)
same,inhibition of viability,[7],7.7% (inactive)
same,viability decrease (inhibition),[8],6.4% (inactive)
same,viability decrease (inhibition),[9],-15.9% (inactive)
same,remaining NAD,[13],10 nM (inactive)
same,luciferase signal,[12],72 AU (inactive)
Cc1c(-c2ccc(O)cc2)n(Cc2ccc(OCCN3CCCCCC3)cc2)c2ccc(O)cc12,nuclear beta-catenin stimulation,[2]; at 10 µM,-3.3% (active)
same,nuclear beta-catenin stimulation,"[2]; stimulation, at 2 µM",44.5%
same,insulin secretion stimulation,[3],4.3% (inactive)
same,viability decrease,[4],99.8% (active)
same,inhibition of viability,[7],99.7% (active)
same,viability decrease (inhibition),[8],102% (active)
same,viability decrease (inhibition),[9],101% (active)
same,fold change,"[14]; stronger effect = lower value, cell number ratio, induced over uninduced",0.919 (inactive)
same,fold change,[14]; measured here: relative caspase fold change +Dox/-Dox,0.888
same,cell count,"[14]; measured here: total cells with miR-34 induction, stronger effect = lower value",6380
same,cell count,[14]; measured here: total cells without miR-34 induction,6940
same,z-score,"[15]; MELAS cybrid survival, CellTiter-Glo 48 h, stronger effect = higher value",-0.437 (inactive)
same,z-score,"[15]; Rieske KO mouse fibroblast survival, CellTiter-Glo 72 h",0.502
CC(=O)NC(=O)c1ccccc1O,nuclear beta-catenin stimulation,[2]; at 10 µM,4.6% (inactive)
same,nuclear beta-catenin stimulation,"[2]; stimulation, at 2 µM",0.9%
same,insulin secretion stimulation,[3],-0.5% (inactive)
same,GLP1 secretion stimulation,[6],-0.9% (inactive)
CN(C)CCCO[C@@H]1[C@H]2OC(C)(C)O[C@H]2O[C@@H]1C(O)CO (stereo not given in full),nuclear beta-catenin stimulation,[2]; at 10 µM,-2% (inactive)
same,nuclear beta-catenin stimulation,"[2]; stimulation, at 2 µM",-1%
same,insulin secretion stimulation,[3],0.9% (inactive)
same,viability decrease,[4],24.4% (inactive)
same,tube area decrease,[5],-18.7% (inactive)
same,GLP1 secretion stimulation,[6],0.3% (inactive)
same,inhibition of viability,[7],55.2% (active)
same,viability decrease (inhibition),[8],13.2% (inactive)
same,viability decrease (inhibition),[9],66.4% (active)
C#C[C@]1(OC(C)=O)CC[C@H]2[C@@H]3CCC4=C/C(=N/O)CC[C@@H]4[C@H]3CC[C@@]21CC,nuclear beta-catenin stimulation,[2]; at 10 µM,3.7% (inactive)
same,nuclear beta-catenin stimulation,"[2]; stimulation, at 2 µM",2.1%
same,insulin secretion stimulation,[3],-0.2% (inactive)
same,viability decrease,[4],98.8% (active)
same,tube area decrease,[5],99% (active)
same,GLP1 secretion stimulation,[6],-2.6% (inactive)
same,inhibition of viability,[7],99.1% (active)
same,viability decrease (inhibition),[8],102% (active)
same,viability decrease (inhibition),[9],101% (active)
same,luciferase signal,[12],24 AU (inactive)
